Where “and” joins values, the source holds several entries; their conditions need not be identical. Equal entries are not always repeated. Compounds without any hit were thinned out: in the full panel of roughly 83,000, 20% have a hit.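 Compound tested at a single concentration for 48 hours in 96-well plates; a percent growth value below 10 was scored as active.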
Tests used:
Experiment in all cases: NCI-60 one-dose screen, 48 h (100 = growth as untreated, 0 = no growth, -100 = all killed)
Conditions in all cases: 10 µM unless noted
NCI-H23 lung = test system: NCI-H23 lung
NCI-H226 lung = test system: NCI-H226 lung
NCI-H322M lung = test system: NCI-H322M lung
HOP-62 NSCLC = test system: HOP-62 NSCLC
NCI-H460 lung = test system: NCI-H460 lung
HOP-92 NSCLC = test system: HOP-92 NSCLC
NCI-H522 lung = test system: NCI-H522 lung
A549/ATCC NSCLC = test system: A549/ATCC NSCLC
786-0 renal = test system: 786-0 renal
COLO 205 colon = test system: COLO 205 colon
DU-145 prostate = test system: DU-145 prostate
K-562 leukemia = test system: K-562 leukemia
MALME-3M melanoma = test system: MALME-3M melanoma
MDA-MB-231 breast = test system: MDA-MB-231 breast
RXF 393 renal = test system: RXF 393 renal
SF-268 CNS = test system: SF-268 CNS
SF-295 CNS = test system: SF-295 CNS
SF-539 CNS = test system: SF-539 CNS
UACC-257 melanoma = test system: UACC-257 melanoma
M14 melanoma = test system: M14 melanoma

Measured: growth

N#CC1c2ccccc2C=CN1C(=O)c1ccccc1 (stereo not given)
inactive: NCI-H23 lung 104% and 112% | NCI-H226 lung 103% and 89.1% | NCI-H322M lung 105% and 103% | HOP-62 NSCLC 126% and 101% | NCI-H460 lung 106% and 98.9% | HOP-92 NSCLC 75.5% | NCI-H522 lung 103% and 91.7% | A549/ATCC NSCLC 104% and 107% | 786-0 renal 107% and 102% | COLO 205 colon 126% and 157% | DU-145 prostate 108% and 94.1% | K-562 leukemia 99.6% and 112% | MALME-3M melanoma 94.8% and 108% | MDA-MB-231 breast 96% and 94.1% | RXF 393 renal 136% and 118% | SF-268 CNS 111% and 84.8% | SF-295 CNS 101% and 93.3% | SF-539 CNS 112% and 86.6% | UACC-257 melanoma 103% and 113% | M14 melanoma 99.9% and 98.7%

COC(=O)c1cc(C(=O)OC)cc([N+](=O)[O-])c1
inactive: NCI-H23 lung 105% | NCI-H226 lung 108% | NCI-H322M lung 117% | HOP-62 NSCLC 94.8% | NCI-H460 lung 113% | HOP-92 NSCLC 105% | NCI-H522 lung 90.6% | A549/ATCC NSCLC 87.7% | 786-0 renal 92.9% | COLO 205 colon 101% | DU-145 prostate 113% | K-562 leukemia 99.7% | MALME-3M melanoma 113% | MDA-MB-231 breast 112% | RXF 393 renal 118% | SF-268 CNS 108% | SF-295 CNS 111% | SF-539 CNS 97.4% | UACC-257 melanoma 82.7% | M14 melanoma 106%

CCOC(=N)c1ccc(C(=N)OCC)cc1
inactive: NCI-H23 lung 101% | NCI-H226 lung 100% | NCI-H322M lung 113% | HOP-62 NSCLC 84.2% | NCI-H460 lung 111% | HOP-92 NSCLC 93% | NCI-H522 lung 97.3% | A549/ATCC NSCLC 99.7% | 786-0 renal 86.8% | COLO 205 colon 103% | DU-145 prostate 103% | K-562 leukemia 98.7% | MALME-3M melanoma 106% | MDA-MB-231 breast 96.3% | RXF 393 renal 112% | SF-268 CNS 98.4% | SF-295 CNS 91.6% | SF-539 CNS 98.1% | UACC-257 melanoma 102% | M14 melanoma 104%

O=C(O)C#Cc1ccc(Cl)cc1
inactive: NCI-H23 lung 109% | NCI-H226 lung 93.2% | NCI-H322M lung 111% | HOP-62 NSCLC 89.3% | NCI-H460 lung 105% | HOP-92 NSCLC 97.8% | NCI-H522 lung 87.2% | A549/ATCC NSCLC 87.2% | 786-0 renal 99.4% | COLO 205 colon 99.9% | DU-145 prostate 109% | K-562 leukemia 88.5% | MALME-3M melanoma 104% | MDA-MB-231 breast 100% | RXF 393 renal 108% | SF-268 CNS 104% | SF-295 CNS 99.7% | SF-539 CNS 102% | UACC-257 melanoma 87.3% | M14 melanoma 98.2%

OCc1ccccc1F
inactive: NCI-H23 lung 88% | NCI-H226 lung 103% | NCI-H322M lung 105% | HOP-62 NSCLC 97.3% | NCI-H460 lung 48.1% | HOP-92 NSCLC 106% | NCI-H522 lung 71.1% | A549/ATCC NSCLC 93.4% | 786-0 renal 101% | COLO 205 colon 92.3% | DU-145 prostate 11.4% | K-562 leukemia 106% | MALME-3M melanoma 134% | MDA-MB-231 breast 86.3% | RXF 393 renal 77.5% | SF-268 CNS 95.8% | SF-295 CNS 72% | SF-539 CNS 101% | UACC-257 melanoma 107% | M14 melanoma 90.8%

Nc1c(S(=O)(=O)O)cc(Br)c2c1C(=O)c1ccccc1C2=O
inactive: NCI-H23 lung 103% | NCI-H226 lung 98.2% and 99.6% | NCI-H322M lung 95.6% and 106% | HOP-62 NSCLC 88.1% and 111% | NCI-H460 lung 102% and 106% | HOP-92 NSCLC 73.4% | NCI-H522 lung 83% | A549/ATCC NSCLC 104% | 786-0 renal 106% and 110% | COLO 205 colon 97.5% and 106% | DU-145 prostate 106% and 116% | K-562 leukemia 101% and 96.6% | MALME-3M melanoma 97.6% and 116% | MDA-MB-231 breast 115% and 107% | RXF 393 renal 111% and 98.7% | SF-268 CNS 102% and 106% | SF-295 CNS 104% and 100% | SF-539 CNS 104% and 101% | UACC-257 melanoma 83.3% | M14 melanoma 117% and 110%

— PubChem BioAssay (NCI)
